# D2 ag-1: human D2 receptor agonism in beta-arrestin assay; DiscoveRx PathHunter D2 beta-arrestin, luminescence, 90 min; 100% = 57 uM dopamine signal; activation, % (test concentration not listed); 360,000 tested, 0.084% active; AID 624465; in the data active means activation above about 40%; inconclusive means between about 15% and that limit
# Target sequence (P14416 whole entry, looked up): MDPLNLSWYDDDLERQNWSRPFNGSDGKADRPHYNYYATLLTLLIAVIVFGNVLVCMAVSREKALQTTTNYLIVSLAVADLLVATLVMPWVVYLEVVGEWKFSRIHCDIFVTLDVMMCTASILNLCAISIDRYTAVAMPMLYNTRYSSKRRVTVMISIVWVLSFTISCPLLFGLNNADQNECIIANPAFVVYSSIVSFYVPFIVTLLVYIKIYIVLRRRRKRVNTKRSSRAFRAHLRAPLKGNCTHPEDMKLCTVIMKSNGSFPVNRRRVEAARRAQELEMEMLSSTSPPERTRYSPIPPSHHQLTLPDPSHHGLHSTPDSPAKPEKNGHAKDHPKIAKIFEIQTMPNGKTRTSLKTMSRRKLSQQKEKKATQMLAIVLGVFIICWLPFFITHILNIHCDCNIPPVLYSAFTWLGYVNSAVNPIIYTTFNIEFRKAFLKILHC
#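 Agonist mode: compounds alone added to overnight-plated D2 PathHunter cells for 90 min at 37 C, with 57 uM final dopamine (EC100) defining full response. Beta-arrestin recruitment detected by chemiluminescent reagent, read after 1 h at ambient temperature.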
# D2 ag-2: D2 dopamine receptor (human) agonism; P14416; activation, % at 2 µM; HEK293 T-REx D2 cells, calcium flux agonist mode; AID 485358; 340,000 tested, 0.53% active;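 active means activation over 3 SD above normal in the single-dose calcium agonist read, cut at about 30% in these data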
#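 HEK293 Trex D2 cells, tetracycline-induced, o/n 30 C 5% CO2; no-wash Ca dye, RT 30–90 min; 10-cycle baseline, 23 nl cpd added, kinetic Ca read 180 s; agonist hits = positive Ca response.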
# D2 antagonist: D2 dopamine receptor (human) antagonism; P14416; HEK293 TREx D2 cells, calcium flux, dopamine EC80; inhibition, % at 10 µM; 340,000 tested, 2% active; AID 485344; in the data active means inhibition above about 30%; inactive means below that, where a call was filed
#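 Cells plated overnight at 30 C with tetracycline; no-wash calcium dye, 30–90 min RT; 10 s baseline; compound pinned; 180 s read; EC80 dopamine added; another 180 s read.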
# D2 PAM-1: human D2 receptor positive allosteric modulation | P14416 | DiscoveRx D2 beta-arrestin cells, luminescence, 90 min; 100% = 57 uM dopamine signal | potentiation, % (concentration not given with the values) | 360,000 tested, 0.23% active; in the data active means potentiation above about 50%; inconclusive means mostly about 30% to 49%
#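 PathHunter D2 cells, attached overnight at 37 deg C, received compound in DMSO plus dopamine at EC20 (50 nM final) for 90 min at 37 deg C. Beta-arrestin recruitment was read as luminescence after 1 h with detection reagent at ambient temperature.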
# D2 PAM-2: positive allosteric modulators of human D2 dopamine receptor; potentiation, % at 10 µM; 340,000 tested, 0.34% active; P14416; HEK293 T-REx D2, calcium flux, EC20 dopamine potentiation;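 active means potentiation over 3 SD above the plate norm, cut at about 30% in these data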
#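 Tetracycline-induced HEK293 T-REx cells force-coupled to calcium signalling expressed D2; compounds were pin-added after a 10 s baseline, read kinetically 180 s, then an EC20 dopamine challenge followed with a further 180 s calcium read.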
# D3 ag: confirmation of human D3 dopamine receptor agonists, beta-arrestin | shares compounds with D2 ag-2 | Potency, µM (highest dose often 76.9 µM), actives largely listed as activators | DiscoveRx D3 beta-arrestin cells, luminescence, 90 min | 2,300 tested, 4% active; further: nearly all actives have a fitted effect of over 70% in size
# D2 ag-3: D2 receptor agonism, beta-arrestin counterscreen. shares compounds with D2 ag-2. DiscoveRx PathHunter D2 beta-arrestin, luminescence, 90 min; response scale: percent relative to full dopamine signal. Potency, µM (titrated, usually from 76.9 µM), usual class: activators. 2,300 tested, 5.9% active; further: nearly all actives have a fitted effect of over 70% in size
# Numbers stand for hits; . = inactive; ? = inconclusive; / = no result shown; ! = repeats disagree. Sampled rows, rich in hits. Any-hit rate of the full collection: about 2.4%. Unless noted, the call rests on the fitted dose curve; in most records, active means well fitted activation curve with a large enough effect; inconclusive means small, poorly fitted or top-dose-only effect; inactive means flat fitted curve, though single readings scatter.
SMILES,D2 ag-1,D2 ag-2,D2 antagonist,D2 PAM-1,D2 PAM-2,D3 ag,D2 ag-3
CCCOC(=O)c1ccccc1C(=O)OCCC,.,.,.,.,.,.,.
CN1C[C@H](C(=O)N[C@]2(C)O[C@@]3(O)[C@@H]4CCCN4C(=O)[C@H](Cc4ccccc4)N3C2=O)CC2c3cccc4[nH]cc(c34)C[C@H]21 (stereo not given in full),?,81!,88!,.,.,.,?
CC(C(N)=O)N1CC(c2ccccc2)CC1=O (stereo not given),.,45,.,.,.,.,.
COC(=O)C1=C(c2ccc(OC(F)(F)F)cc2)C[C@@H]2CC[C@H]1N2C(=O)NCC1CC1,.,.,.,.,.,/,/
COC(=O)C1=C(c2ccc(F)cc2OCc2ccccc2)C[C@@H]2CC[C@H]1N2C(=O)NCCO,.,.,.,.,.,/,/
CCN(CC)C(=O)c1ccc(NC(=O)c2cccc(S(=O)(=O)N3CCN(Cc4ccccc4)CC3)c2)cc1,.,.,.,.,.,/,/
N#C/C=C/C#N,.,.,.,.,.,.,.
CCCCOCCCN1C(C)=CC(=C2C(=O)NC(=S)NC2=O)C=C1C,.,.,.,.,.,.,.
COC(=O)C1=C(c2cc3ccccc3s2)C[C@@H]2CC[C@H]1N2C(=O)NC1CC1,.,/,/,.,/,/,/
c1ccc2c(CNC3CCCCCC3)c[nH]c2c1,.,.,.,.,.,/,/
COc1ccc(CN2CCN(c3ccccc3F)CC2)cc1O,.,/,/,.,/,.,.
O=c1[nH]c(=O)n(C2CCCCC2)c(O)c1/C=N/N1CCCCC1c1cccnc1 (stereo not given),.,.,.,.,.,/,/
O=C(CCc1nnc2ccc(NCc3ccc(F)cc3)nn12)N1CCC2(CC1)OCCO2,.,.,.,.,.,/,/
COC(=O)C1=C(c2ccc(OC(F)(F)F)cc2)C[C@@H]2CC[C@H]1N2C(=O)N1CCOCC1,.,.,.,.,.,.,.
CC(C)(C)c1cc(C=C(C#N)C#N)cc(C(C)(C)C)c1O,.,.,.,.,.,?,.
COC(=O)c1ccccc1OP(=O)(c1cccc([N+](=O)[O-])c1)c1cccc([N+](=O)[O-])c1,.,/,/,.,/,/,/
COC(=O)C1=C(c2cc3ccccc3s2)C[C@@H]2CC[C@H]1N2C,.,.,58,.,.,.,.
COC(=O)C1=C(c2ccc(OC(F)(F)F)cc2)C[C@@H]2CC[C@H]1N2C(=O)NC1CC1,.,.,.,.,.,.,.
NCC(O)c1cc(O)c(O)cc1F (stereo not given),.,67,81,.,.,.,13µM
CCOC(=O)C1CCN(Cc2ccc(Cl)nc2)CC1,.,47,47,.,.,.,.
Cc1ccc(-c2nc(CN3C(=O)CN=C(c4ccccc4)c4cc(Cl)ccc43)c(C)o2)cc1,/,.,/,/,.,/,/
N#CC(C#N)=Cc1ccc(O)c(O)c1,.,.,.,.,.,/,/
CN1CCN(c2cc(N3CCCC3)c([N+](=O)[O-])cc2F)CC1,.,.,.,.,.,/,/
O=C(CCn1nc(-c2ccc(Cl)cc2)ccc1=O)N1CCC2(CC1)OCCO2,.,.,.,.,/,/,/
CCSc1nnc(NC(=O)c2cccn(Cc3ccc(Cl)cc3)c2=O)s1,/,.,/,/,.,/,/
SMILES,D2 ag-1,D2 ag-2,D2 antagonist,D2 PAM-1,D2 PAM-2,D3 ag,D2 ag-3
COc1cc2c3c(c1OC)-c1cc(O)ccc1CC3NCC2 (stereo not given),.,.,.,.,.,.,.
COc1ccc(CN2CCN(c3ccccc3)CC2)c(C)c1C,.,63,65,.,.,.,.
COc1ccccc1N1CCN(Cc2ccc(F)cc2)CC1,.,38,76,.,.,.,.
CC(C)NS(=O)(=O)c1ccc(OCC(=O)N2CCN(C)CC2)cc1,.,.,.,.,.,/,/
CCOc1ccc(CN2CCN(C(=O)Cc3ccccc3)CC2)cc1,.,.,.,.,.,/,/
CCOC(=O)c1ccccc1C(=O)OCC,.,/,/,.,/,/,/

# Source: PubChem BioAssay (National Center for Advancing Translational Sciences (NCATS))
